Screens (PubChem)
SW480 rereplic: A quantitative high throughput screen for small molecules that induce DNA re-replication in SW480 colon adenocarcinoma cells. SW480 DNA re-replication, Hoechst DNA content imaging, 48 h. Potency, µM (series often up to 46.1 µM), for inactives: top-dose re-replication activation, usual class: activators. 340,000 tested, 1.8% active; note: % of control where 0% means no effect; nearly all actives have a fitted effect of over 55% in size
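Hoechst fluorescence of nuclei (405 nm excitation, 500-530 nm emission) measured by plate-scanning imager after 48 hr compound exposure at 37 C; re-replication scored as increased number of nuclei with elevated intensity.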
MCF10A rerep: A quantitative high throughput screen for small molecules that induce DNA re-replication in MCF 10a normal breast cells; MCF 10A DNA re-replication, Hoechst nuclear intensity, 48 h; Potency, µM (top dose mostly 46.1 µM), for inactives: at the highest dose activity, positive = re-replication, hits mostly activators; 350,000 tested, 2.9% active; AID 624296, 2012; note: % of control where 0% means no effect; nearly all actives have a fitted effect of over 50% in size
ELG1 repair inh: qHTS screen for small molecules that inhibit ELG1-dependent DNA repair in human embryonic kidney (HEK293T) cells expressing luciferase-tagged ELG1; 330,000 tested, 2.3% active; HEK293T ELG1-luciferase reporter, luminescence, 16 h; DNA damage induced by 5-fluorouridine; Potency, µM (top dose mostly 46.1 µM), for the others: at the highest dose activity change, negative = inhibition, hits mostly inhibitors; AID 504467, 2011; note: % is set by controls: 0 for no effect and ±100 for the full control effect; nearly all actives have a fitted effect of over 55% in size
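Quantitative HTS, concentration-response format. 2,000 cells/well co-treated with 5-fluorouridine and compound, 16 hr in 5% CO2 at 37 °C; ONE-Glo luminescence read after 30 min.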
Gal4-VP16 FLuc: VP16 counterscreen qHTS for inhibitors of ROR gamma transcriptional activity. Drosophila S2 Gal4-VP16 UAS-luciferase, luminescence, 20 h. Potency, µM (doses to about 53.6 µM), inactives show top-dose activity, negative = inhibition, hits mostly inhibitors. 310,000 tested, 3.5% active. AID 2546, 2010;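 note: Gal4-VP16 expression switched on by copper sulfate through the metallothionein promoter; % is set by controls: 0 for no effect and ±100 for the full control effect; nearly all actives have a fitted effect of over 50% in size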
RORg inh: qHTS for inhibitors of ROR gamma transcriptional activity | 310,000 tested, 5.4% active | Nuclear receptor ROR-gamma (Mus musculus), P51450 | AID 2551, 2010 | Drosophila S2 Gal4-RORgamma UAS-luciferase reporter, 20 h | Potency, µM (series often up to 53.6 µM), inactives show at the top dose activity change, negative = inhibition, usual class: inhibitors; note: % is set by controls: 0 for no effect and ±100 for the full control effect; nearly all actives have a fitted effect of over 60% in size
Target sequence (P51450 whole entry, looked up, the tested form may be a part): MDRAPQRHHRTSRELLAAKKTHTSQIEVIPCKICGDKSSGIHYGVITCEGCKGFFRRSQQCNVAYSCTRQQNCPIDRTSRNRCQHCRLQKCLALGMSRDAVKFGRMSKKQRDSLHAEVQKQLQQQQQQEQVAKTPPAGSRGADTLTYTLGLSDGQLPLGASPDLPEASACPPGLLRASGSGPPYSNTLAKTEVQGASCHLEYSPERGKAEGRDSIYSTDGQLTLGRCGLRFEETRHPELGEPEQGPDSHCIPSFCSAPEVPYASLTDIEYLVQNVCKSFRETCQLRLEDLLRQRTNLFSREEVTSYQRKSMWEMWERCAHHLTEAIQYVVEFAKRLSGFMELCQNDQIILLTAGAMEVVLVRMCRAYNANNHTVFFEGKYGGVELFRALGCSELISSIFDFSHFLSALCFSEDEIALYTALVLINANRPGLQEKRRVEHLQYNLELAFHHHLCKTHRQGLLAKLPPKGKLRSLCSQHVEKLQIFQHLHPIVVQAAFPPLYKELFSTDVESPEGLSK
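Using a luciferase readout, inhibitors were identified by reduced reporter activity in Drosophila cells coexpressing a copper-inducible Gal4–ROR gamma fusion and UAS-driven Photinus luciferase, incubated 20 hr after 700 uM copper sulfate.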
* hit, by the source's call; [ ] = dose if it differs, or a comment. Sampled rows, rich in hits. Any-hit rate of the full collection: about 10%. Calls come from the whole dose curve; as a rule, active = well fitted curve in the direction sought with a large enough effect; inconclusive = small, poorly fitted or top-dose-only effect, or another doubt; inactive = no such curve, though single readings can be large; an effect the other way counts as inactive or inconclusive. Potency is the fitted concentration of half-maximal effect.

For CCC(=O)NC(Nc1sc2c(c1C(=O)OC)CCCC2)(C(F)(F)F)C(F)(F)F the results were SW480 rereplic 0%, MCF10A rerep 5%, ELG1 repair inh 17%, Gal4-VP16 FLuc -1% and RORg inh -13%.
Screening C=C(C)COc1ccc(-c2[nH]ncc2-c2ccc(OC)cc2)c(O)c1 returned SW480 rereplic 13%, MCF10A rerep inconclusive, ELG1 repair inh inconclusive, Gal4-VP16 FLuc inconclusive and RORg inh 11µM*.
For COc1cc(SC)ccc1C(=O)Nc1ccc(C)cc1 the results were SW480 rereplic 6%, MCF10A rerep 2%, ELG1 repair inh inconclusive, Gal4-VP16 FLuc 20µM* and RORg inh inconclusive.
For Cc1cc(C)n(-c2nc3ccccc3c(=O)n2OCC#N)n1 the results were SW480 rereplic 16µM*, MCF10A rerep inconclusive, ELG1 repair inh inconclusive, Gal4-VP16 FLuc 1µM* and RORg inh 0.5µM*.
`COc1ccc(OC)c(N/C=C/C(=O)c2ccccc2)c1` gave SW480 rereplic 11%, MCF10A rerep inconclusive, ELG1 repair inh inconclusive, Gal4-VP16 FLuc 5µM* and RORg inh 4.5µM*.
For CC(=O)Nc1nnc(SCC(=O)N2CCCc3ccccc32)s1 the results were SW480 rereplic -11%, MCF10A rerep 1.8µM*, ELG1 repair inh 1%, Gal4-VP16 FLuc -12% and RORg inh 10%.
Screening O=C(CCCSc1nc2ccccc2s1)NCc1ccco1 returned SW480 rereplic -4%, MCF10A rerep 27%, ELG1 repair inh inconclusive, Gal4-VP16 FLuc 11µM* and RORg inh 14µM*.
Screening CCS(=O)(=O)N1CCC(C(=O)Nc2ccc3c(c2)CCC3)CC1 returned SW480 rereplic -5%, MCF10A rerep -16%, ELG1 repair inh -1%, Gal4-VP16 FLuc -4% and RORg inh 24%.
Screening CCCCC#CC1C=CC(Oc2cc(OC)c(OC)c(OC)c2)C(COC(=O)OCC)O1 (configuration not stated) returned Gal4-VP16 FLuc -5%[10 µM] and RORg inh 32%[10 µM].
`COCCn1cnc2c(c1=O)c1nc3ccccc3nc1n2/N=C/c1ccco1` gave SW480 rereplic -29%, MCF10A rerep 0%, ELG1 repair inh -6%, Gal4-VP16 FLuc -3% and RORg inh 38%.
For Cc1ccc2nsnc2c1NC(=O)c1ccc(-c2cc(Cl)ccc2Cl)o1 the results were SW480 rereplic 13µM*, MCF10A rerep 18%, ELG1 repair inh inconclusive, Gal4-VP16 FLuc inconclusive and RORg inh inconclusive.
For CCC(=NOCc1ccccc1)C(=O)NNS(=O)(=O)c1ccc(C)cc1 the results were SW480 rereplic -1% and MCF10A rerep 8%.
COc1ccc(-c2cc(=O)oc3cc(OCC(=O)NCC4CCC(C(=O)O)CC4)ccc23)cc1 (configuration not stated) was read as SW480 rereplic inconclusive, MCF10A rerep 1%, ELG1 repair inh 16%, Gal4-VP16 FLuc 10% and RORg inh 13%.
`COC(=O)C1=NN(C(=O)c2cccc(Br)c2)C(O)(c2ccc(Cl)cc2)C1` (configuration not stated) gave SW480 rereplic inconclusive, MCF10A rerep 7%, ELG1 repair inh -2%, Gal4-VP16 FLuc -30% and RORg inh -29%.
Screening c1ccc(-c2cc3c(N4CCOCC4)ncnc3s2)cc1 returned SW480 rereplic inconclusive, MCF10A rerep 13µM*, ELG1 repair inh inconclusive, Gal4-VP16 FLuc 1% and RORg inh 14%.
Screening CCOc1ccc(N=c2scc(-c3ccc(OC)cc3)n2CCO)cc1 returned SW480 rereplic 2%, MCF10A rerep inconclusive, ELG1 repair inh 10µM*, Gal4-VP16 FLuc inconclusive and RORg inh inconclusive.
`CC1=Nc2ccc(C)cc2/C1=C/c1c(N)n2c(S(=O)(=O)C(C)C)nsc2nc1=O` gave SW480 rereplic 13%, MCF10A rerep inconclusive, ELG1 repair inh 4%, Gal4-VP16 FLuc 8% and RORg inh 26%.
For Cc1nc2cc(NC(=O)N3CCN(c4ccccn4)CC3)ccc2o1 the results were SW480 rereplic -2%, MCF10A rerep -9%, Gal4-VP16 FLuc 8% and RORg inh 1%.
Screening O=C1C=C(c2ccc(OC(F)(F)F)cc2)C[C@@H](c2ccc(Cl)cc2)C1 returned SW480 rereplic -5%, MCF10A rerep inconclusive and ELG1 repair inh 11%.
`CC1C(c2ccccc2)N(C)C(c2ccccc2)C(C)C1(O)C#Cc1ccccc1` (configuration not stated) gave SW480 rereplic 4%, MCF10A rerep 23µM*, ELG1 repair inh 3%, Gal4-VP16 FLuc inconclusive and RORg inh 16µM*.
OCC1CCCN(C(=S)Nc2ccc(Nc3ccccc3)cc2)C1 (configuration not stated) was read as SW480 rereplic inconclusive, MCF10A rerep inconclusive, ELG1 repair inh inconclusive, Gal4-VP16 FLuc 7.9µM* and RORg inh 7.1µM*.
For CN1CCN(NC(=S)NC(C)(C)CC(C)(C)C)CC1 the results were SW480 rereplic -1%, MCF10A rerep 2%, ELG1 repair inh -6%, Gal4-VP16 FLuc 18µM* and RORg inh 6.3µM*.
For CCCCN(C(=O)c1cccc(S(=O)(=O)N2CCN(Cc3ccccc3)CC2)c1)c1ccccc1 the results were SW480 rereplic -6%, MCF10A rerep 8%, ELG1 repair inh 3%, Gal4-VP16 FLuc -19% and RORg inh 12%.
Screening Cc1ccc(C(=O)NC(=S)Nc2ccc(CN3CCCCC3)cc2)c(C)c1 returned SW480 rereplic inconclusive, MCF10A rerep 5%, ELG1 repair inh -7%, Gal4-VP16 FLuc inconclusive and RORg inh 13µM*.
`COc1cccc(C(=O)NC2=NCCS2)c1` gave SW480 rereplic -5%, MCF10A rerep -1%, ELG1 repair inh inconclusive, Gal4-VP16 FLuc inconclusive and RORg inh 10µM*.
For O=C(CSc1nnc2ccccn12)NNC(=O)c1ccc(Br)cc1 the results were SW480 rereplic -4%, MCF10A rerep 0%, ELG1 repair inh -11%, Gal4-VP16 FLuc -3% and RORg inh -19%.
COc1cc(C(=O)N2CCc3ccccc32)ccc1OCc1c(C)noc1C was read as SW480 rereplic -9%, MCF10A rerep 1%, ELG1 repair inh inconclusive, Gal4-VP16 FLuc -4% and RORg inh 19%.
For CC(=O)c1cccc(NC(=O)CC2S/C(=N/N=C/c3cccs3)NC2=O)c1 (configuration not stated) the results were SW480 rereplic -3%, MCF10A rerep 3%, ELG1 repair inh -5%, Gal4-VP16 FLuc -3% and RORg inh inconclusive.
